Assay: LNCaP cell loss by flow event count, confirmation, cytotoxicity control for prostate differentiation activator project, single point (AID 1076);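 also: counts scatter-gated live cells after medium removal discards detached dead cells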
Details: flow cytometry event count, 4 d, event count, at 10 µM, stronger effect = lower value

Row | Structure (SMILES) | cell event count
1 | CSc1nc2ccc(Nc3nc(N4CCOCC4)nc(N4CCOCC4)n3)cc2s1 | 138
2 | Nc1ccccc1NC(=O)c1ccccc1N | 313
3 | O=C(Cn1ccc2ccccc2c1=O)NCCC(=O)N1CCN(c2cccc(C(F)(F)F)c2)CC1 | 258
4 | Cc1ccc(-n2c(SCC(=O)Nc3nccs3)nc3c(c2=O)SCC3)cc1 | 282
5 | CCOC(=O)N1CCC(NC(=O)C2CCCN(Cc3nc(-c4cccc(Cl)c4)oc3C)C2)CC1 (stereo not drawn) | 114
6 | Cc1oc(-c2ccccc2F)nc1CN1CCC(C(=O)NC2CC2)CC1 | 496
7 | Cc1oc(-c2cccc(Cl)c2)nc1CN1CCCC(C(=O)NCCCN2CCOCC2)C1 (stereo not drawn) | 220
8 | O=C(NCCCN1CCN(c2ccccc2F)CC1)C1CCC(=O)N1C1CCCC1 (stereo not drawn) | 62
9 | COc1cccc(Oc2cnc(N)nc2-c2ccc(OC)cc2O)c1 | 180
10 | Cc1oc(-c2ccc(Cl)cc2)nc1CN1CCCC(C(=O)N2CCN(C(=O)c3ccco3)CC2)C1 (stereo not drawn) | 120
11 | O=C(CCn1c(=O)[nH]c2ccccc2c1=O)NCCCN1CCN(c2cccc(Cl)c2)CC1 | 354
12 | Cc1ccccc1-c1nc(CN2CCC(C(=O)NCc3cccnc3)CC2)c(C)o1 | 208
13 | Cc1ccc(Cn2ccc(NC(=O)c3cc(-c4ccc(Br)cc4)on3)n2)cc1 | 132
14 | COc1ccc2c(c1)CCc1c(C(=O)Nc3cc(C)n(Cc4ccc(Cl)cc4)n3)noc1-2 | 406
15 | CCc1ncc(C(O)c2cccc(OC)c2OC)n1C (stereo not drawn) | 172
16 | Cc1ccc(CNc2nc3ccccc3n3nnnc23)cc1 | 196
17 | Cc1cc(NC(=O)c2noc3c2CCc2ccccc2-3)n(-c2ccccc2)n1 | 367
18 | CCOc1ccccc1NC(=O)c1nc[nH]c1C(=O)Nc1ccccc1OCC | 248
19 | O=C(CCN1C(=O)COc2ccccc21)NCCCN1CCN(c2ccccc2F)CC1 | 204

Row | Structure (SMILES) | cell event count
20 | CCc1ccc(-c2nc(CN3CCC(C(=O)N4CCN(c5ccccn5)CC4)CC3)c(C)o2)cc1 | 212
21 | Cc1oc(-c2cccc(Cl)c2)nc1CN1CCC(C(=O)NCC2CCCO2)CC1 (stereo not drawn) | 165
22 | COc1cccc(-c2cc(C(=O)N3CCN(C(c4ccccc4)c4ccccc4)CC3)no2)c1 | 402
23 | O=C(CCN1C(=O)COc2ccccc21)NCCCN1CCN(c2ccc(F)cc2)CC1 | 146
24 | COC(=O)c1ccc2c(=O)n(Cc3ccco3)c(SCC(=O)Nc3ccc(C)c(Cl)c3)nc2c1 | 146
25 | O=C(CN1CCC(n2nnc3cc(F)ccc32)CC1)Nc1ccc2c(c1)CCC2 | 466
26 | O=C(CSc1nc2sc3c(c2c(=O)n1-c1ccccc1)CCCC3)NCc1ccco1 | 104
27 | COc1ccccc1N1CCN(C(=O)CCn2c(=O)[nH]c3ccsc3c2=O)CC1 | 224
28 | O=C(COc1ccc(S(=O)(=O)N2CCCC2)cc1Cl)NC1CC1 | 328
29 | CCn1c(C(=O)NCCCN2CCc3ccccc3C2)cc2sccc21 | 380
30 | Cc1cccc(-c2nc(CN3CCCC(C(=O)NC4CCC(C)CC4)C3)c(C)o2)c1 (stereo not drawn) | 138
31 | Cc1ccccc1-c1nc(CN2CCC(C(=O)N3CCC(C(N)=O)CC3)CC2)c(C)o1 | 83.5
32 | Cc1cccc(-c2nsc(SCC(=O)Nc3nccs3)n2)c1 | 169
33 | CCOc1ccc2ccccc2c1C(=O)N1CCN(c2ccccc2)CC1 | 79.5
34 | CCOc1ccc(C(=O)Nc2ccc(Cl)cn2)cc1Cl | 86
35 | CCOC(=O)c1cc2c(=O)n3ccccc3nc2n(CCCOC)c1=NC(=O)c1cccnc1 | 144
36 | COc1ccc(CCNC(=O)C2CCN(Cc3nc(-c4cccc(Cl)c4)oc3C)CC2)cc1OC | 338
37 | CCn1c(=O)cc(SCC(=O)NCCCN2CCN(c3ccccc3F)CC2)c2ccccc21 | 338
38 | CCN(CC)CCCNC(=O)c1cc2c(-c3ccc(Cl)cc3)nn(C)c2s1 | 71.5

From PubChem BioAssay AID1076 (NMMLSC, 2008)
